This passage reports Potency results from PubChem BioAssay (Tox21).

Each structure is given as a SMILES string. Where “and” joins values, the source holds several entries; their conditions need not be identical. Identical values can stand only once. Records with an inconclusive call do not appear. Where a call stands in place of a potency, no number is given. Some compounds were tested as several samples or in several runs, with calls that do not always agree. Calls of active or inactive are those of the source. Calls follow the shape of the dose curve; as a rule, active = well fitted curve in the direction sought with a large enough effect in the repeat runs; inconclusive = weak or mixed curves; inactive = no such curve, though single readings can be large; an effect the other way counts as inactive or inconclusive.
Potency is read from the fitted curve at half-maximal effect.

A short description of one assay: A CellTox Green Cytotoxicity Assay to monitor cytotoxicity in HEK293 cells - 40 hour (AID 1224871). Also: nearly all actives have a fitted effect of over 45% in size. The note with it: CellTox Green fluorescence; series mostly up to 76.8 µM. An outline of the steps:
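Tox21 screen in HEK293: membrane-impermeant cyanine dye fluoresces on binding dead-cell DNA; compound pinned 5 h post-seeding, plates held at 37 C, signal read repeatedly through 40 h.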
Regarding `CCC(=O)Nc1ccc(Cl)c(Cl)c1`, the Potency entry is “inactive”.
As for `ClCC(Cl)CCl`, the Potency entry is “inactive”.
On the same count and under the same terms, as for `O=[N+]([O-])/N=C1\NCCN1Cc1ccc(Cl)nc1`, the entry is “inactive”.
On the same count and under the same terms, under `ClC(Cl)(Cl)c1ccccc1` stands “inactive”.
Consider `CCN(CC)C(=O)C(C)Oc1cccc2ccccc12` (stereo unspecified), for which the Potency entry is “inactive”.
On the same count and under the same terms, under `CC(C)(C#N)N=NC(C)(C)C#N` stands “inactive”.
As for `CCCCOCC1CO1` (stereo unspecified), the Potency entry is “inactive and 19.5 µM (active)”.
Same read-out and setting: as for `CS(=O)(=O)NC(=O)c1cc(Oc2ccc(C(F)(F)F)cc2Cl)ccc1[N+](=O)[O-]`, the entry is “inactive”; as for `CC(C)(c1ccccc1)c1ccc(O)cc1`, 24.3 µM (active) and 27.5 µM (active).
`CC(C)Nc1ccc(Nc2ccccc2)cc1`: the Potency was 48.8 µM (active) and 49 µM (active).
On the same count and under the same terms, as for `COP(=O)(NC(C)=O)SC` (stereo unspecified), the entry is “inactive”; as for `C[N+](C)(C)C`, “inactive”.
On the same count and under the same terms, under `CC1CC(=O)O1` (stereo unspecified) stands “inactive”; under `CCOP(=S)(OCC)OP(=S)(OCC)OCC`, “inactive”.
Same read-out and setting: under `CNC(=S)S` stands “inactive”; under `O=S(=O)(O)C(F)(F)C(F)(F)C(F)(F)C(F)(F)C(F)(F)C(F)(F)C(F)(F)C(F)(F)F`, 33 µM (active) and inactive and 21.9 µM (active).
Consider `CCOS(=O)(=O)OCC`, for which the Potency result is “inactive”.
Same read-out and setting: under `C=CC(Cl)CCl` (stereo unspecified) stands “inactive”; under `C[C@]12CCC(=O)C=C1CC[C@@H]1[C@@H]2CC[C@@]2(C)[C@H]1CC[C@]2(C)O`, 49.4 µM (active) and inactive; under `CC(C)(c1ccccc1)c1ccc(O)c(C(C)(C)c2ccccc2)c1`, 24.3 µM (active) and 43.6 µM (active).
The same measure, in the same setting: under `OCCOCCO` stands “inactive”; under `CCCCC(C#N)(Cn1cncn1)c1ccc(Cl)cc1` (stereo unspecified), “inactive”.
Still for that read-out and setting: under `Cl` stands “inactive”; under `COP(=S)(OC)Oc1ccc(S(=O)(=O)N(C)C)cc1`, “inactive”; under `O=C(O)c1nn(Cc2ccc(Cl)cc2Cl)c2ccccc12`, “inactive”.
Regarding `CC(C)(O)C(=O)Nc1ccc([N+](=O)[O-])c(C(F)(F)F)c1`, the Potency result was “inactive”.
Same read-out and setting: under `CNC(=O)Oc1cccc2c1OC(C)(C)C2` stands “inactive”; under `Oc1ccc(Cl)cc1Cl`, “inactive”; under `CC[n+]1c(-c2ccccc2)c2cc(N)ccc2c2ccc(N)cc21`, “inactive”.
Same read-out and setting: under `N#CC(c1ccccc1)c1ccccc1` stands “inactive”.
Regarding `[Cl-].[Cl-].[Cl-].[Fe+3]`, the Potency entry is “inactive”.
As for `CCCCCCCCCCCCCl`, the Potency entry is “inactive and 17.4 µM (active)”.
Still for that read-out and setting: as for `CCCCOCCOC(C)=O`, the entry is “inactive”; as for `[CH3][Sn]([Cl])([Cl])[Cl]`, “inactive”.
Consider `Nc1ccc([N+](=O)[O-])cc1N`, for which the Potency entry was “inactive”.
Take `ClC(Cl)(Cl)Br`: the Potency entry is “inactive”.
Still for that read-out and setting: as for `COc1ccc(C=O)cc1OC`, the entry is “inactive”; as for `Brc1ccc(Br)cc1`, “inactive”.

A further assay can be described thus: qHTS RealTime-Glo MT Cell Viability Assay in HEK293 cells - 16 hour (AID 1224872). Also: nearly all actives have a fitted effect of over 50% in size. The note with it: RealTime-Glo luminescence; series mostly up to 76.8 µM. In outline:
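Nonlytic real-time viability readout: viable cells convert prosubstrate to NanoLuc substrate, giving luminescence proportional to live cell number. HEK293, 600 cells/well, compound added after 5 h, continuous culture at 37 C.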
(In general: In qHTS, concentration-response curves come from the screen itself.)
With `CCC(=O)Nc1ccc(Cl)c(Cl)c1`, the Potency was 44.5 µM (active).
Same read-out and setting: under `ClCC(Cl)CCl` stands “inactive”.
Same read-out and setting: as for `O=[N+]([O-])/N=C1\NCCN1Cc1ccc(Cl)nc1`, the entry is “inactive”.
On the same count and under the same terms, as for `ClC(Cl)(Cl)c1ccccc1`, the entry is “inactive”.
With `CCN(CC)C(=O)C(C)Oc1cccc2ccccc12` (stereo unspecified), the Potency entry was “inactive”.
Still for that read-out and setting: under `CC(C)(C#N)N=NC(C)(C)C#N` stands “inactive”; under `CCCCOCC1CO1` (stereo unspecified), “inactive”.
Still for that read-out and setting: as for `CS(=O)(=O)NC(=O)c1cc(Oc2ccc(C(F)(F)F)cc2Cl)ccc1[N+](=O)[O-]`, the entry is “inactive”; as for `CC(C)(c1ccccc1)c1ccc(O)cc1`, 48.6 µM (active) and 30.9 µM (active).
Same read-out and setting: as for `CC(C)Nc1ccc(Nc2ccccc2)cc1`, the figure is 17.3 µM (active) and 19.5 µM (active); as for `COP(=O)(NC(C)=O)SC` (stereo unspecified), “inactive”.
Turning to `C[N+](C)(C)C`, the Potency entry was “inactive”.
Same read-out and setting: as for `CC1CC(=O)O1` (stereo unspecified), the entry is “inactive”; as for `CCOP(=S)(OCC)OP(=S)(OCC)OCC`, “inactive”.
With `CNC(=S)S`, the Potency result is “inactive”.
Same read-out and setting: under `O=S(=O)(O)C(F)(F)C(F)(F)C(F)(F)C(F)(F)C(F)(F)C(F)(F)C(F)(F)C(F)(F)F` stands “inactive”; under `CCOS(=O)(=O)OCC`, “inactive”; under `C=CC(Cl)CCl` (stereo unspecified), “inactive”.
On the same count and under the same terms, as for `C[C@]12CCC(=O)C=C1CC[C@@H]1[C@@H]2CC[C@@]2(C)[C@H]1CC[C@]2(C)O`, the figure is 19.7 µM (active); as for `CC(C)(c1ccccc1)c1ccc(O)c(C(C)(C)c2ccccc2)c1`, 21.7 µM (active) and 43.6 µM (active); as for `OCCOCCO`, “inactive”.
Same read-out and setting: under `CCCCC(C#N)(Cn1cncn1)c1ccc(Cl)cc1` (stereo unspecified) stands “inactive”; under `Cl`, “inactive”.
On to `COP(=S)(OC)Oc1ccc(S(=O)(=O)N(C)C)cc1`, for which the Potency result is “inactive”.
Same read-out and setting: as for `O=C(O)c1nn(Cc2ccc(Cl)cc2Cl)c2ccccc12`, the entry is “inactive”.
As for `CC(C)(O)C(=O)Nc1ccc([N+](=O)[O-])c(C(F)(F)F)c1`, the Potency was 25.1 µM (active) and 25.3 µM (active).
On the same count and under the same terms, under `CNC(=O)Oc1cccc2c1OC(C)(C)C2` stands “inactive”; under `Oc1ccc(Cl)cc1Cl`, “inactive”; under `CC[n+]1c(-c2ccccc2)c2cc(N)ccc2c2ccc(N)cc21`, 17.3 µM (active) and 23.9 µM (active).
The same measure, in the same setting: under `N#CC(c1ccccc1)c1ccccc1` stands “inactive”.
With `[Cl-].[Cl-].[Cl-].[Fe+3]`, the Potency result was “inactive”.
On the same count and under the same terms, as for `CCCCCCCCCCCCCl`, the entry is “inactive”.
The same measure, in the same setting: as for `CCCCOCCOC(C)=O`, the entry is “inactive”.
The same measure, in the same setting: as for `[CH3][Sn]([Cl])([Cl])[Cl]`, the entry is “inactive”.
On to `Nc1ccc([N+](=O)[O-])cc1N`, for which the Potency result is “inactive”.
On the same count and under the same terms, under `ClC(Cl)(Cl)Br` stands “inactive”; under `COc1ccc(C=O)cc1OC`, “inactive”; under `Brc1ccc(Br)cc1`, “inactive”.
